Screening results (PubChem BioAssay)
Rows were chosen to be rich in hits. Some 7.5% of all compounds tested hit in one or more screens of this group.
VP16 counter – VP16 counterscreen qHTS for inhibitors of ROR gamma transcriptional activity. AID 2546, 2010. hit rate 3.5% among 310,000. Drosophila S2 Gal4-VP16 UAS-luciferase, luminescence, 20 h. Potency, µM (doses to about 53.6 µM), for the others: at the top dose activity, negative = inhibition, hits mostly inhibitors;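 also: Gal4-VP16 expression switched on by copper sulfate through the metallothionein promoter; potency is read from the fitted curve at half-maximal effect; nearly all actives have a fitted effect of over 50% in size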
B2AR arrestin – qHTS assay of beta-arrestin-biased ligands of beta2-adrenergic receptor | Beta-2 adrenergic receptor (Homo sapiens), P07550 | beta-arrestin recruitment to beta2AR, cell-based reporter | Potency, µM (doses to about 46.1 µM), without a hit: top-dose activation, hits mostly activators | hit rate 0.02% among 330,000;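 also: potency is read from the fitted curve at half-maximal effect; 0% = DMSO controls and full agonism = EC100 isoproterenol or metaproterenol; nearly all actives have a fitted effect of over 65% in size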
ELG1 repair inh – qHTS screen for small molecules that inhibit ELG1-dependent DNA repair in human embryonic kidney (HEK293T) cells expressing luciferase-tagged ELG1. hit rate 2.3% among 330,000. Potency, µM (doses to about 46.1 µM), without a hit: at the top dose activity change, negative = inhibition, hits mostly inhibitors. HEK293T ELG1-luciferase reporter, luminescence, 16 h; DNA damage induced by 5-fluorouridine. AID 504467, 2011; also: potency is read from the fitted curve at half-maximal effect; nearly all actives have a fitted effect of over 55% in size
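HEK293T cells expressing luciferase-tagged ELG1 (2,000/well) received 5-Fluorouridine plus compound or DMSO for 16 hr at 37 °C. Luciferase was read by ONE-Glo luminescence after 30 min at room temperature.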
RORgamma inh – qHTS for inhibitors of ROR gamma transcriptional activity. Nuclear receptor ROR-gamma (Mus musculus), P51450. Drosophila S2 Gal4-RORgamma UAS-luciferase reporter, 20 h. Potency, µM (top dose mostly 53.6 µM), without a hit: at the highest dose activity change, negative = inhibition, most hits filed as inhibitors. hit rate 5.4% among 310,000. AID 2551, 2010; also: potency is read from the fitted curve at half-maximal effect; nearly all actives have a fitted effect of over 60% in size
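Read-out: Photinus luciferase luminescence; inhibitors lower reporter signal. Insect Schneider cells with Gal4-ROR gamma fusion under metallothionein promoter, UAS reporter; 700 uM final copper sulfate induction, 20 hr, ambient temperature.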
TSHR antag – Antagonists of the Thyroid Stimulating Hormone Receptor: HTS campaign | Thyrotropin receptor (Homo sapiens), P16473 | TSHR-expressing cells, TSH-stimulated cAMP HTRF, 2 h; active compounds read low | hit rate 0.2% among 330,000 | activity change, negative = inhibition, % at 11.5 µM;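 active = activity change below a set negative limit, meaning inhibition stronger than a set level, cut at about -70% in these data; inconclusive = activity change between two set negative limits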
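TSHR-expressing cells were treated with compounds, then stimulated with TSH at EC80 (4nM final) for 2 hours at 37 deg C. Cellular cAMP was measured by HTRF competition between lysate cAMP and cAMP-d2 for a cryptate-labelled anti-cAMP antibody.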
An asterisk follows results filed as active; ? = inconclusive; nt = no result shown; [ ] = another dose, or the depositor's remark. Unless noted, calls follow the shape of the dose curve; as a rule, active = well fitted curve in the direction sought with a large enough effect; inconclusive = small, poorly fitted or top-dose-only effect, or another doubt; inactive = no such curve, though single readings can be large; an effect the other way counts as inactive or inconclusive. Unless noted, % is scaled to controls: 0 for no effect and ±100 for the full control effect.

SMILES	VP16 counter	B2AR arrestin	ELG1 repair inh	RORgamma inh	TSHR antag
COc1cccc(-c2cncnc2Nc2ccc(F)cc2)c1	7.4%	nt	nt	3.2%	nt
COC(=O)c1ccc(C(=O)OC)c(NC(=S)N2CCCCC2C)c1 (stereo unspecified)	?	-0.1%	-2.0%	15.8µM*	0.6
O=C(NC(=S)NNC(=O)c1ccccc1F)c1cccnc1	?	0.5%	-7.2%	11.2µM*	8.4
COc1ccc(OCC(=O)NNC(=S)NC(=O)C2CC2)cc1	5.6%	0.3%	6.3%	-13.3%	-3.7
C=CCc1cccc(C2Nc3ccccc3C(=O)N2O)c1O (stereo unspecified)	?	4.1%	?	7.08µM*	-13.6
O=C(Nc1ccc([N+](=O)[O-])cc1)c1ccc(Cn2cc([N+](=O)[O-])cn2)cc1	7.6%[10 µM]	0.0%	?	37.6%	-21.2
S=C(N/N=C/c1ccccc1)N1CCOCC1	2.51µM*	-0.1%	?	0.398µM*	8.6
COc1cc2c(cc1OC)CN(C(=O)Cc1c(F)cccc1Cl)CC2	-7.0%	0.5%	2.2%	-12.6%	-2.5
O=C1c2ccccc2C(=O)N1CCCCN(C(=O)c1cc([N+](=O)[O-])ccc1Cl)c1ccc(Cl)cc1	-13.7%	-0.8%	20.6µM*	66.6%	5.4
COCCN=C1OC(=O)N2C(=O)C3=C4C(C[C@H]5C(=O)N(CC(=O)OC)C(=O)[C@H]5[C@H]4[C@@]12Cc1ccccc1)[C@H]1C(=O)N(CC(=O)OC)C(=O)[C@H]1[C@H]3C (stereo partly specified)	9.8%	nt	nt	11.2%	nt
CCNC(=S)NCc1ccc2[nH]c(C)cc2c1	10.2%	-2.0%	10.8%	?	3.3
CN(C)c1ccc(/C=N/NC(=O)c2ccc(CN3CCOCC3)cc2)cc1Br	16.1%	-1.2%	?	8.2%	0.1
COc1ccccc1NC(=O)C(C)N1C(=O)c2ccccc2C1=O (stereo unspecified)	-10.7%	-0.6%	4.9%	-33.0%	-4.6
CCOc1cccc(-c2c(C(=O)N/N=C/c3c(F)cccc3Cl)nnn2-c2nonc2N)c1	-3.5%	0.2%	?	-2.3%	10.5
CC(NCC(O)COCCC12CC3CC(CC(C3)C1)C2)c1ccccc1 (stereo unspecified)	?	-0.2%	0.1%	12.6µM*	3.9
NC(=S)N/N=C/c1ccccc1O	6.31µM*	-0.3%	4.2%	3.55µM*	-4.2
O=C(NNC(=O)c1nc(Cl)ccc1Cl)c1ccc(F)cc1	?	-0.8%	17.1%	11.2µM*	-10.9
C=CCn1c(=S)[nH]c2cc(C(=O)Nc3ccc(OC)c(OC)c3)ccc2c1=O	-1.5%	-0.1%	-0.7%	?	-14.0
COc1ccc(-n2c(=S)[nH]c3cc(C(=O)Nc4ccccc4OC)ccc3c2=O)c(OC)c1	4.47µM*	0.4%	16.4µM*	1.58µM*	?
COc1cc(C(Nc2ccccn2)c2ccc3ccc(C)nc3c2O)cc(OC)c1O (stereo unspecified)	12.6µM*	-0.6%	?	7.08µM*	-8.5
O=C(O)c1ccccc1NC(=S)NC(=O)c1sc2ccccc2c1Cl	9.8%	0.1%	?	6.8%	-4.9
O=C(N/N=C\c1ccc(Cl)s1)C1COc2ccccc2O1 (stereo unspecified)	0.891µM*	-0.8%	?	0.631µM*	-5.3
Cn1nc(C(F)(F)F)c(C#N)c1N1CCN(c2ccccn2)CC1	-10.1%	0.1%	?	24.6%	8.3
O=C(NC(NC(=S)Nc1ccc(F)c([N+](=O)[O-])c1)C(Cl)(Cl)Cl)C(c1ccccc1)c1ccccc1 (stereo unspecified)	5.01µM*	nt	nt	3.98µM*	nt
CNC(=S)Nc1ccc(C)c(NC(=S)NC)c1	-16.9%	-0.2%	3.2%	?	-1.4
